Measured values as given in PubChem BioAssay (NCATS).
Records with an inconclusive call do not appear. The source made the active and inactive calls. Calls come from the whole dose curve; as a rule, active = well fitted inhibition curve with a large enough effect; inconclusive = small, poorly fitted or top-dose-only effect; inactive = flat fitted curve, though single readings scatter. Where a SMILES comes first, the peptide text is derived from it. [ ]: non-standard residue; d: D form. ξ: configuration not given here. ξTyr(βOH) = NC(C(=O)O)C(O)c1ccc(O)cc1

Tests used:
[1] = system: CRL-7250; experiment: Cytotoxic Profiling of Annotated Libraries Using Quantitative High-Throughput Screening (AID 1296008); conditions: Five cell lines viability, CellTiter-Glo ATP luminescence, 48-72 h; max response: hits give low values; for max response: % is set by controls: 0 for no effect and ±100 for the full control effect
How it was run: (§1)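 Cytotoxicity was measured as CellTiter-Glo ATP luminescence, read after 10 min at room temperature. Compound treatment of the cells lasted 48 or 72 hr at 37 degrees Celsius in a qHTS format.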

[2] = system: HEK293; experiment: as above; conditions: Five cell lines viability, CellTiter-Glo ATP luminescence, 48-72 h; max response: hits give low values
How it was run: as §1

[3] = system: HaCat; experiment: as above; conditions: Five cell lines viability, CellTiter-Glo ATP luminescence, 48-72 h; max response: hits give low values
How it was run: as §1

[4] = system: KB-3-1; experiment: as above; conditions: Five cell lines viability, CellTiter-Glo ATP luminescence, 48-72 h; max response: hits give low values
How it was run: as §1

[5] = system: NIH3T3; experiment: as above; conditions: Five cell lines viability, CellTiter-Glo ATP luminescence, 48-72 h; max response: hits give low values
How it was run: as §1

[6] = system: HACAT; experiment: qHTS assay to identify novel small-molecules to repurpose for Merkel cell carcinoma treatment (AID 1296009); conditions: MCC and control cell lines, CellTiter-Glo viability, 72 h; at 44.8 µM (top of the series) unless noted
How it was run: (§2)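 Cell viability measured by CellTiter-Glo following 72 hr compound treatment at 37 degree celsius, with NPC and MIPE libraries tested in 8- and 11-point concentration series.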

[7] = system: NIH3T3; experiment: as above; conditions: MCC and control cell lines, CellTiter-Glo viability, 72 h; at 44.8 µM (top of the series) unless noted
How it was run: as §2

Measured: max response
Note: nearly all actives have a fitted effect of over 60% in size.

C=C1C(O)C(O)C2(CC3C(C)=CCC4C(C)(C(=O)O)CCCC34C)OC2C1O (configuration not stated)
inactive: [1] -4.59% | [2] 1.46% | [3] | [4] 2.87% | [5] | [6] | [7]

Cc1oc2nc3c(c(NC(=O)CN4CCCC4=O)c2c1C)CCCC3
inactive: [1] 3.82% | [2] -1.01% | [3] | [4] 8.69% | [5] | [6] | [7]

C/C=C1/[C@H](O[C@@H]2O[C@H](CO)[C@@H](O)[C@H](O)[C@H]2O)OC=C(C(=O)OC)[C@H]1CC(=O)OCCc1ccc(O)c(O)c1
inactive: [1] -12.9% | [2] -8.69% | [3] | [4] 4.42% | [5] | [6] inactive [at 17.4 µM] | [7] inactive [at 17.4 µM]

CC1(C(=O)O)CCCC2(C)C3CCC4CC3(CCC12)CC4C(=O)O (configuration not stated)
inactive: [1] | [2] 1.27% | [3] | [4] 6.21% | [5] | [6] | [7]

CC1=C(CO)CC(C(C)C2CCC3C4CC=C5CC(OC6OC(COC7OC(CO)C(O)C(O)C7O)C(O)C(O)C6O)CC(O)C5(C)C4CCC23C)OC1=O (configuration not stated)
inactive: [1] | [2] -8.19% | [3] | [4] -0.551% | [5] | [6] inactive [at 17.4 µM] | [7] inactive [at 17.4 µM]

Cc1ccc(C)c(S(=O)(=O)n2cnc3ccccc32)c1
inactive: [1] -12.1% | [2] -10.9% | [3] | [4] | [5] | [6] | [7]

O=C(O)Cc1cn([C@@H]2OC[C@@H](O[C@@H]3O[C@H](CO)[C@@H](O)[C@H](O)[C@H]3O)[C@H](O)[C@H]2O[C@@H]2O[C@H](CO)[C@@H](O)[C@H](O)[C@H]2O)c2ccccc12
inactive: [1] -0.703% | [2] 2.5% | [3] | [4] 5.94% | [5] | [6] inactive [at 17.4 µM] | [7] inactive [at 17.4 µM]

C[C@]1(OC(=O)/C=C/c2ccc(O)cc2)C[C@@H](O)[C@]2(O)C=CO[C@@H](O[C@@H]3O[C@H](CO)[C@@H](O)[C@H](O)[C@H]3O)C12 (some centres not stated)
inactive: [1] 4.79% | [2] -2.23% | [3] | [4] 6.86% | [5] | [6] inactive [at 17.4 µM] | [7] inactive [at 17.4 µM]

C[C@@H]1O[C@@H](O[C@H]2[C@H](O[C@H]3[C@H](O[C@H]4CC[C@@]5(C)C(CC[C@]6(C)C5CC=C5[C@@H]7CC(C)(C)C[C@@H](O)[C@]7(C)CC[C@]56C)[C@@]4(C)CO)O[C@H](C(=O)O)[C@@H](O)[C@@H]3O)O[C@H](C(=O)O)[C@H](O)[C@@H]2O)[C@H](O)[C@H](O)[C@H]1O (some centres not stated)
inactive: [1] -5.52% | [2] -6.47% | [3] | [4] -1.92% | [5] | [6] inactive [at 9.27 µM] | [7] inactive [at 9.27 µM]

O=C(/C=C/c1ccc(O)cc1)O[C@H]1[C@H](OC2CCCCC2O)O[C@H](CO)[C@@H](O)[C@@H]1O (some centres not stated)
inactive: [1] -2.64% | [2] 2.98% | [3] | [4] 5.56% | [5] | [6] inactive [at 17.4 µM] | [7] inactive [at 17.4 µM]

C=C(C)[C@@]1(O)C[C@@]2(C)C(=CC1=O)CC[C@@H](O)[C@@H]2C
inactive: [1] 3.28% | [2] 4.61% | [3] | [4] -1.96% | [5] | [6] | [7]

O=C(O)Cc1cn([C@@H]2O[C@H](CO)[C@@H](O)[C@H](O)[C@H]2O[C@@H]2O[C@H](CO)[C@@H](O)[C@H](O)[C@H]2O)c2ccccc12
inactive: [1] -3.23% | [2] 2.13% | [3] | [4] 4.7% | [5] | [6] inactive [at 17.4 µM] | [7] inactive [at 17.4 µM]

C=C1C(O)CC2C(C(=O)O)=COC(OC3OC(CO)C(O)C(O)C3OC(=O)/C=C\c3ccc(O)cc3)C12 (configuration not stated)
inactive: [1] 0.287% | [2] -11.5% | [3] | [4] 0.941% | [5] | [6] inactive [at 17.4 µM] | [7] inactive [at 17.4 µM]

Cc1cn(-c2cc(NC(=O)c3ccc(C)c(Nc4nccc(-c5cnccn5)n4)c3)cc(C(F)(F)F)c2)cn1
inactive: [1] -3.34% | [2] -20.5% | [3] | [4] -2.9% | [5] | [6] | [7]

COc1cc(CO)cc(OC)c1O[C@@H]1O[C@H](CO)[C@@H](O)[C@H](O)[C@H]1O
inactive: [1] -11.4% | [2] -2.97% | [3] | [4] 4.69% | [5] | [6] | [7]

C/C(=C\CCC(C)CCO)C(=O)OC[C@H]1O[C@@H](O[C@@H]2OC=C(C(=O)O)[C@H]3CC[C@](C)(O)[C@@H]23)C(O)[C@@H](O)C1O (some centres not stated)
inactive: [1] 3.02% | [2] 4.12% | [3] | [4] | [5] | [6] inactive [at 17.4 µM] | [7] inactive [at 17.4 µM]

CC(C)C1NC(=O)CNC(=O)C2CCCN2C(=O)C(Cc2c[nH]c3ccccc23)NC(=O)CNC(=O)C(C(O)c2ccc(O)cc2)NC(=O)CNC1=O (configuration not stated) (cyclo(G[ξTyr(βOH)]GWPGV); configuration not given here)
inactive: [1] -8.12% | [2] 1.2% | [3] | [4] 2.88% | [5] | [6] inactive [at 17.4 µM] | [7] inactive [at 17.4 µM]

C[C@@H]1O[C@@H](O[C@H]2[C@H](O[C@H]3[C@H](O[C@H]4CC[C@@]5(C)C(CC[C@]6(C)C5CC=C5[C@@H]7CC(C)(C)C[C@@H](O)[C@]7(C)CC[C@]56C)[C@@]4(C)CO)O[C@H](C(=O)O)[C@@H](O)[C@@H]3O)O[C@H](CO)[C@H](O)[C@@H]2O)[C@H](O)[C@H](O)[C@H]1O (some centres not stated)
inactive: [1] 3.95% | [2] -3.77% | [3] | [4] | [5] | [6] inactive [at 9.27 µM] | [7] inactive [at 9.27 µM]

COc1cccc(CN(C(=O)CC(C)(C)C)C2CC(C(=O)N3CCNCC3)N(Cc3ccc4c(c3)OCO4)C2)c1 (configuration not stated)
inactive: [1] -4.46% | [2] -17.6% | [3] | [4] | [5] | [6] | [7]

CC1(C)CC[C@]2(C(=O)O[C@@H]3O[C@H](CO)[C@@H](O)[C@H](O)[C@H]3O)CC[C@]3(C)C(=CCC4[C@@]5(C)C[C@H](O)[C@H](O[C@@H]6O[C@H](C(=O)O)[C@@H](O)[C@H](O)[C@H]6O)[C@@](C)(CO)C5CC[C@]43C)C2C1 (some centres not stated)
inactive: [1] -4.26% | [2] 1.87% | [3] | [4] -16.3% | [5] | [6] inactive [at 9.27 µM] | [7] inactive [at 9.27 µM]

COc1cc(/C=C/C(=O)O[C@H]2[C@@H]3C=CO[C@@H](O[C@@H]4O[C@H](CO)[C@@H](O)[C@H](O)[C@H]4O)[C@@H]3[C@@]3(CO)O[C@@H]23)ccc1O
inactive: [1] | [2] 1.49% | [3] | [4] | [5] | [6] inactive [at 17.4 µM] | [7] inactive [at 17.4 µM]

O=C(O)c1cc(O[C@@H]2O[C@H](CO)[C@@H](O)[C@H](O)[C@H]2O)ccc1O
inactive: [1] -1.11% | [2] -8.21% | [3] | [4] 1.47% | [5] | [6] | [7]

C[C@]12CCC[C@](C)(C(=O)O)C1[C@@H](O)[C@@H](O)C13CC(CCC12)C(CO)(O[C@@H]1O[C@H](CO)[C@@H](O)[C@H](O)[C@H]1O)C3 (some centres not stated)
inactive: [1] 4.72% | [2] -8.27% | [3] | [4] 8.89% | [5] | [6] inactive [at 17.4 µM] | [7] inactive [at 17.4 µM]

C=C(CC/C=C(\C)C(=O)O)C1(O)CC=C(C)CC1 (configuration not stated)
inactive: [1] 2.5% | [2] 4.47% | [3] | [4] | [5] | [6] | [7]

COC1OC(OC)C(O)(CCC2(C)C(C)CCC3(C)C2CC(O)C(O)C32CO2)C1O (configuration not stated)
inactive: [1] -2.11% | [2] 1.57% | [3] | [4] 5.15% | [5] | [6] inactive [at 17.4 µM] | [7] inactive [at 17.4 µM]

CC(=O)NC1CC(=O)C23C(=O)NC(Cc4c[nH]c5ccccc45)C2C(C)=C(C)C(O)C3/C=C/CC(C)/C=C(/C)C(O)C1O (configuration not stated)
inactive: [1] -0.702% | [2] 4.13% | [3] | [4] 0.623% | [5] | [6] inactive [at 17.4 µM] | [7] inactive [at 17.4 µM]

CC(=O)O[C@@H]1[C@H](O[C@@H]2O[C@H](CO)[C@@H](O)[C@H](O)[C@H]2O)[C@@H](O[C@@H]2O[C@@H](C)[C@H](O)[C@@H](O[C@@H]3O[C@H](CO)[C@@H](O)[C@H](O)[C@H]3O)[C@H]2O)[C@H](OC(=O)[C@]23CCC(C)(C)C[C@H]2C2=CCC4[C@@]5(C)C[C@H](O)[C@H](O[C@@H]6O[C@H](C(=O)O)[C@@H](O)[C@H](O)[C@H]6O)[C@@](C)(C(=O)O)C5CC[C@@]4(C)[C@]2(C)CC3)O[C@@H]1C (some centres not stated)
inactive: [1] -5.6% | [2] -5.4% | [3] | [4] | [5] | [6] inactive [at 9.27 µM] | [7] inactive [at 9.27 µM]

CC1CCC2(C(=O)OC3OC(CO)C(O)C(O)C3O)CCC3(C)C(=CCC4C5(C)CCC(O)C(C)(CO)C5CCC43C)C2C1(C)O (configuration not stated)
inactive: [1] | [2] -1.85% | [3] | [4] | [5] | [6] inactive [at 17.4 µM] | [7] inactive [at 17.4 µM]

COc1cc(C(=O)OC[C@H]2O[C@@H](OC(C)(C)C(=O)O)[C@H](O)[C@@H](O)[C@@H]2O)cc(OC)c1O
inactive: [1] -2.21% | [2] -6.34% | [3] | [4] | [5] | [6] inactive [at 17.4 µM] | [7] inactive [at 17.4 µM]

C=CCc1ccc(O[C@@H]2O[C@H](CO)[C@@H](O)[C@H](O)[C@H]2O)c(O[C@@H]2O[C@H](CO)[C@@H](O)[C@H](O)[C@H]2O)c1
inactive: [1] -3.11% | [2] -0.299% | [3] | [4] | [5] | [6] inactive [at 17.4 µM] | [7] inactive [at 17.4 µM]

C=C1[C@H]2CCC3[C@]4(C)CCC[C@@](C)(C(=O)O)C4CC[C@]3(C2)[C@H]1OC(C)=O (some centres not stated)
inactive: [1] -1.83% | [2] 3.77% | [3] | [4] | [5] | [6] | [7]
